Experimental data from the supplement of paper PMC11001985.
Values without a mark were called inactive.

Compound: C#CCNC(=O)CCSSCCC(=O)NCCc1ccc(C=O)c(C=O)c1
Test: lysine labeling ratio R10:1 (500 µM / 50 µM probe), SILAC-ABPP in living cells; higher = lower intrinsic lysine reactivity toward the probe, active = 2 or less
Details: HeLa; probe concentrations 500 vs 50 µM
Summary of the method: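 R, given per lysine, is the filtered median high-probe/low-probe MS1 peptide ratio, with the median then taken across forward and reverse replicates. Cells were living SILAC light and heavy HeLa cells in PBS at room temperature, labelled with 50 µM or 500 µM of an alkyne-tagged, disulfide-linked lysine probe. The ceiling applied is 20.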

UniProt O00469, sequence (O00469 whole entry): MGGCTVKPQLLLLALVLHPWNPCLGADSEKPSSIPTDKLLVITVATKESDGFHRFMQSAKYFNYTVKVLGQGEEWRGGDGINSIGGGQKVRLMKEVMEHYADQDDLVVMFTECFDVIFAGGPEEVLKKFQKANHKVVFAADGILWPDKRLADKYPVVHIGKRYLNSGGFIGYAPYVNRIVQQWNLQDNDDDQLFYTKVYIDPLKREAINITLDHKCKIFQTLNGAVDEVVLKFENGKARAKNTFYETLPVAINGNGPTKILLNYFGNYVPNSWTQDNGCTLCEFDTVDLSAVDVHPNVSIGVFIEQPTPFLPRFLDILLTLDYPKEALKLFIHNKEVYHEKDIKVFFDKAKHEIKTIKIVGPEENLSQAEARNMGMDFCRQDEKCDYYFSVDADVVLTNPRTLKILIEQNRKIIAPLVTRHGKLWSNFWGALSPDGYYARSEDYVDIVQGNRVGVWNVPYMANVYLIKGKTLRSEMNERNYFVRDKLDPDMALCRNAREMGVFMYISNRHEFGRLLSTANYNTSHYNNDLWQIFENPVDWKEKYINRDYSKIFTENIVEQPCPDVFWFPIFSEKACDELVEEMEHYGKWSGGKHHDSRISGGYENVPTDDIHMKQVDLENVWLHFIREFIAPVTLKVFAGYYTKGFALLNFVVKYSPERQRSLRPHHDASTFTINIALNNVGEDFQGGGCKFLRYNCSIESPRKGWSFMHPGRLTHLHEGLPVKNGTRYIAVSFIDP
UniProt P06733, sequence (P06733 whole entry): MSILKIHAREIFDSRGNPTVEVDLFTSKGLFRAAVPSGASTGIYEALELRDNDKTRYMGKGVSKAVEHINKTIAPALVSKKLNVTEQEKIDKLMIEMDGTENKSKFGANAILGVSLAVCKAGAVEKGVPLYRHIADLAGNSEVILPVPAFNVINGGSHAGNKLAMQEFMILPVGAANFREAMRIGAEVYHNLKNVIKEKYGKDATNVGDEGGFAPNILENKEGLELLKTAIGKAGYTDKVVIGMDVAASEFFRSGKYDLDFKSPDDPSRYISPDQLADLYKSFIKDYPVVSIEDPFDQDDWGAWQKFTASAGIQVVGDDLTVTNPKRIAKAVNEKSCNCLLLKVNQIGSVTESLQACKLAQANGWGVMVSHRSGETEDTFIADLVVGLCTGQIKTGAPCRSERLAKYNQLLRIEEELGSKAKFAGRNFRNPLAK
UniProt P26641, sequence (P26641 whole entry): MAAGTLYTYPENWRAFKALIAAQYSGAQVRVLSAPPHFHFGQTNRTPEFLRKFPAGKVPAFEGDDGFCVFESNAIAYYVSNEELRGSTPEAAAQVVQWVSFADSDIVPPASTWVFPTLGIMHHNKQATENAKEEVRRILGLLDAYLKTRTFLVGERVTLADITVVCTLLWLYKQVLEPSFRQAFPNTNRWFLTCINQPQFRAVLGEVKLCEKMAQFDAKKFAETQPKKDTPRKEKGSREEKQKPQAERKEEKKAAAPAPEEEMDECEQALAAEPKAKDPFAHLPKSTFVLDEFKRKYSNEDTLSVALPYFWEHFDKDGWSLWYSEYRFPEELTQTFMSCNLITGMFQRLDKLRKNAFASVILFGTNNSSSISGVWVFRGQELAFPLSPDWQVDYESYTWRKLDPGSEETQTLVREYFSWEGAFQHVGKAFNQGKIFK
UniProt P15311, sequence (P15311 whole entry): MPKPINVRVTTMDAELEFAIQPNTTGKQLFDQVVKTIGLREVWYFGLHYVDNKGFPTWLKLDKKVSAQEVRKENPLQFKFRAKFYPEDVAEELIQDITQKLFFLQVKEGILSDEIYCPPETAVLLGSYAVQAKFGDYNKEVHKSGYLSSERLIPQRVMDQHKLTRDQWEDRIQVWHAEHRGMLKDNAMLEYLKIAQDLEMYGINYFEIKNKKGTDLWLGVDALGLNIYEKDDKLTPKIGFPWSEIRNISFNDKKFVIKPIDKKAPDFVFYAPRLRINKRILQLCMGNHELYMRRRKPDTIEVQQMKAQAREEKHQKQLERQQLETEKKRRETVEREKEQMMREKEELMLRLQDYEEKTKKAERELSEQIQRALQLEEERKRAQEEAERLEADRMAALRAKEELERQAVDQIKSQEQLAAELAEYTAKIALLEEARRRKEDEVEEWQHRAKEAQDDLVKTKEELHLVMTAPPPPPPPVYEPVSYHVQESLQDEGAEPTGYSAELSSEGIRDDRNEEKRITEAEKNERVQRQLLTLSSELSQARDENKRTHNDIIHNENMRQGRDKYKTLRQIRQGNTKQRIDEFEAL
UniProt P35579, sequence (P35579 whole entry): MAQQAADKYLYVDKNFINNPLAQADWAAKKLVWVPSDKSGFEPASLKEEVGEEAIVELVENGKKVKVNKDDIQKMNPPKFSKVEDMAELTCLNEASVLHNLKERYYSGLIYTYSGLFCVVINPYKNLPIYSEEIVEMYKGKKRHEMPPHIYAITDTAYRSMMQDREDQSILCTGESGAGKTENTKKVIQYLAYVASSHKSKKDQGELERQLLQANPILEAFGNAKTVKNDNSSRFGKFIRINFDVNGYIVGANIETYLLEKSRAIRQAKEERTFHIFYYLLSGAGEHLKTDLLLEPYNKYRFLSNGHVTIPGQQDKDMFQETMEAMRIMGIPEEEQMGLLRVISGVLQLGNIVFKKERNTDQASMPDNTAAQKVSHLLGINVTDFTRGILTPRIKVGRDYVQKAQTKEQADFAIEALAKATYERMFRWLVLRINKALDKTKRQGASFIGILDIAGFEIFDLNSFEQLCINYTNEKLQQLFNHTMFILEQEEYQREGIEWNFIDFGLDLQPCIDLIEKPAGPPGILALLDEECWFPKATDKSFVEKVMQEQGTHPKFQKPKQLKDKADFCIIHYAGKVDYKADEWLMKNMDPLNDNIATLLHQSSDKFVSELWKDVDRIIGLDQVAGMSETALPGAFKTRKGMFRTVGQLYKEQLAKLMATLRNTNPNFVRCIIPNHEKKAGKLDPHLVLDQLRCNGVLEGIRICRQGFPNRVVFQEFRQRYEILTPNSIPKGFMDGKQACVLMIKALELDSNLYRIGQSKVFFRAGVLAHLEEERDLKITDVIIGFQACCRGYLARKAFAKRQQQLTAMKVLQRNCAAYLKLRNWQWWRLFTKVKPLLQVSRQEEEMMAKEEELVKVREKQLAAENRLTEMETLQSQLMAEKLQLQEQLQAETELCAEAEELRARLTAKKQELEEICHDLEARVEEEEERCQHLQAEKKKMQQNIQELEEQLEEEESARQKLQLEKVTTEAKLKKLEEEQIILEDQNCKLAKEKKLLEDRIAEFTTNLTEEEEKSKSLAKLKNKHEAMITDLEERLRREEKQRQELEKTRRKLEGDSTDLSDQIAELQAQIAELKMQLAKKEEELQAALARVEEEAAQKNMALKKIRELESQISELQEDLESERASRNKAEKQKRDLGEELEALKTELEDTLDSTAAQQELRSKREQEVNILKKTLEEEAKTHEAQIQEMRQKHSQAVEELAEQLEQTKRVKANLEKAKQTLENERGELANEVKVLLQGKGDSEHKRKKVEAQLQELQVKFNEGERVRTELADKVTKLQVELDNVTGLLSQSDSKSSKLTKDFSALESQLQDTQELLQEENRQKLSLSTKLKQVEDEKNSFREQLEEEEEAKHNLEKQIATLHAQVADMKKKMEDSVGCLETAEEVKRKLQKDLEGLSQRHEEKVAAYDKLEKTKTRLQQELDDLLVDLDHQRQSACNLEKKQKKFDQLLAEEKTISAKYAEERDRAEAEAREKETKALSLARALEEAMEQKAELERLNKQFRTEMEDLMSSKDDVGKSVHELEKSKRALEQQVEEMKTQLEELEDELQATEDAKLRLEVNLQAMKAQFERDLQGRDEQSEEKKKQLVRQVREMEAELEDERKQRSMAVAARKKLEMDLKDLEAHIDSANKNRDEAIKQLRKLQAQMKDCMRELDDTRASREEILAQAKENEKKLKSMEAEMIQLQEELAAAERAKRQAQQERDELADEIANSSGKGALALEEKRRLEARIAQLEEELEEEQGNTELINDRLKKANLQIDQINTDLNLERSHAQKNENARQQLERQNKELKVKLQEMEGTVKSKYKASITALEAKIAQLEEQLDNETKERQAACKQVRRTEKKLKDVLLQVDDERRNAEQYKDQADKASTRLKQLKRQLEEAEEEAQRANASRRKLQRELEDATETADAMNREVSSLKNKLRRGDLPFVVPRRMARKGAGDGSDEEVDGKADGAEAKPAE
UniProt Q99805, sequence (Q99805 whole entry): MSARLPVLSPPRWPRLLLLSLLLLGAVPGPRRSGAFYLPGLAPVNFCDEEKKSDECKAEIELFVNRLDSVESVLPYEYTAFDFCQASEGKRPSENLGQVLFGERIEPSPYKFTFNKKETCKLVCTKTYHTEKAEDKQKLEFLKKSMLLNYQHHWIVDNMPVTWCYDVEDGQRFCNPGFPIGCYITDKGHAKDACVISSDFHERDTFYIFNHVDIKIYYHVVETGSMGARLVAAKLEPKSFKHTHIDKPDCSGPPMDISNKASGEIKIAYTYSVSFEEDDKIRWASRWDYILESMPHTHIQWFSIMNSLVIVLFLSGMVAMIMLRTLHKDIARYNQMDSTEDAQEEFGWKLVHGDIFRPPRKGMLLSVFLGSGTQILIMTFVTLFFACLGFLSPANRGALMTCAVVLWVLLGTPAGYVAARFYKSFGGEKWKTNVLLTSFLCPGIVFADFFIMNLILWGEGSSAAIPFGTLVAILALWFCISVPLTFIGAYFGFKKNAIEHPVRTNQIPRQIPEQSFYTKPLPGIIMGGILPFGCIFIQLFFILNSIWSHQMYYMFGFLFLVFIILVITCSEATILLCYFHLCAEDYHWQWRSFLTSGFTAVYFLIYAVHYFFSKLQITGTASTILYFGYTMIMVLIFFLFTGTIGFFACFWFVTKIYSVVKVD

Target	lysine labeling ratio R10:1
HSPG2 (lysine site: K1414) (UniProt P98160)	1.42 (active)
UniProt P62826 (lysine site: K134)	4.19
MYH9 (lysine site: K1246) (UniProt P35579)	0.944 (active)
ALCAM (lysine site: K76) (UniProt Q13740)	6.62
PLOD2 (lysine site: K412) (UniProt O00469)	7.56
ENO1 (lysine site: K256) (UniProt P06733)	1.87 (active)
FSCN1 (lysine site: K43) (UniProt Q16658)	1.7 (active)
EEF1G (lysine site: K437) (UniProt P26641)	3.73
TM9SF2 (lysine site: K328) (UniProt Q99805)	0.928 (active)
EZR (lysine site: K438) (UniProt P15311)	3.51
EEF2 (lysine site: K439) (UniProt P13639)	1.76 (active)
